The record followed here is PubChem BioAssay (NCATS).

Molecules are shown by their SMILES. Records with an inconclusive call do not appear. Activity calls are given as the source filed them. The call rests on the fitted dose curve; in most records, active means well fitted cell-killing curve with a large enough effect; inconclusive means small, poorly fitted or top-dose-only effect, or effect the other way; inactive means no such curve, though single readings can be large or run the other way.
Potency means the concentration at half of the fitted maximal effect.

A short description of this assay: Quantitative High-Throughput drug screen in 47 multiple myeloma cell lines against the NCATS MIPE library collection: OPM2_DSMZ cell viability assay (AID 1919872). Further: nearly all actives have a fitted effect of over 30% in size. The conditions noted are these: OPM2 myeloma viability, CellTiter-Glo ATP luminescence, 48 h; series mostly up to 45.8 µM. The method, boiled down:
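CellTiter-Glo ATP luminescence gave viability after 48 h compound treatment at 37C of 500 multiple myeloma cells per well. Normalisation used DMSO-only wells as 100% and media-only wells as 0% viability; primary qHTS of approved and investigational drugs.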
`CNC(=O)c1cc(Oc2ccc(NC(=O)Nc3cc(C(C)(C)C)nn3-c3ccc4ncccc4c3)c(F)c2)ccn1`: the Potency is 18700 nM (active). Regarding `O=C(CCCCCCC(=O)Nc1ccc([C@H]2O[C@@H](CSc3nc(-c4ccccc4)c(-c4ccccc4)o3)C[C@@H](c3ccc(CO)cc3)O2)cc1)NO`, the Potency was 20900 nM (active).

On to `O=C(NCCCNc1nc(Nc2cccc(NC(=O)N3CCCC3)c2)ncc1I)c1cccs1`, for which the Potency was 16600 nM (active). In the case of `NC1(Cc2ccc(Cl)cc2)CCN(c2ncnc3[nH]ccc23)CC1`, the Potency was 18700 nM (active). Consider `CC(C)[C@H](C(=O)Nc1ccc(C(=O)NO)cc1)c1ccccc1`, for which the Potency was 833 nM (active).

As to `COC(=O)Nc1ccc(-c2nc(N3CCOCC3)c3cnn(C4CCN(Cc5cccnc5)CC4)c3n2)cc1`, the Potency is 296 nM (active). Regarding `C#Cc1cccc(Nc2ncnc3cc(OC)c(OCCCCCCC(=O)NO)cc23)c1`, the Potency was 1480 nM (active). As to `CCC1=C[C@@H]2CN(C1)Cc1c([nH]c3ccccc13)[C@@](C(=O)OC)(c1cc3c(cc1OC)N(C)[C@@H]1[C@@](O)(C(=O)OC)[C@H](OC(C)=O)[C@]4(CC)C=CCN5CC[C@]31[C@@H]54)C2`, the Potency is 16.6 nM (active). As to `CN1CCN(Cc2ccc(NC(=O)Nc3ccc(Oc4cc(NC(=O)C5CC5)ncn4)cc3)cc2C(F)(F)F)CC1`, the Potency was 526 nM (active).

Turning to `C=CC(=O)Nc1cc2c(Nc3ccc(F)c(Cl)c3)ncnc2cc1OCCCN1CCOCC1`, the Potency is 20900 nM (active). Under `O=C(Cc1ccc(-c2ccc(OCCN3CCOCC3)cc2)cn1)NCc1ccccc1` stands 37.2 nM (active). For `CC(C)c1ccc(Cn2ccc3c4c(N)nc(NC5CC5)nc4ccc32)cc1`, the Potency is 6620 nM (active). For `COCCOc1ccc2c(c1)ncn2-c1ccc2cccc(N3CCC(N)CC3)c2n1`, the Potency is 1870 nM (active). Under `Cc1ccc(-c2ncn(-c3ccc(Nc4nccc(-c5cccc(N6CCOCC6)c5)n4)cc3)n2)cn1` stands 296 nM (active). `CC[C@@]1(O)C(=O)OCc2c1cc1n(c2=O)Cc2cc3cc(O)ccc3nc2-1`: the Potency was 3320 nM (active). With `c1cc(-c2cnn3cc(-c4ccc(OCCN5CCCCC5)cc4)cnc23)ccn1`, the Potency was 20900 nM (active). On to `CC(C)c1cnn2c(NCc3ccccc3)cc(N[C@@H](CO)[C@H](O)CO)nc12`, for which the Potency was 332 nM (active). For `C[C@@H](Oc1cc(-c2cnn(C3CCNCC3)c2)cnc1N)c1c(Cl)ccc(F)c1Cl`, the Potency is 18700 nM (active). For the molecule `COc1cccc2nc(-c3cccs3)nc(NN3C(=O)C=C(C)C3=O)c12`, the Potency was 1480 nM (active).
